Results published in PubChem BioAssay AID624330 (Southern Research Specialized Biocontainment Screening …, 2012).
The whole screen tested about 340,000 compounds, of which about 2,100 (0.62%) were called active. These entries were drawn from the full list. Potency and affinity values are given separately. Values without a mark were called inactive.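 Rule for the calls: active = first-screen hits whose inhibition reached a set limit at any dose in the follow-up dose series; inconclusive = inhibition above the set first-screen limit but never retested; inactive = the rest.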

The compounds below were run against Rac GTPase-activating protein 1 (Homo sapiens) (UniProt Q9H0H5) (assay: MgcRacGAP GTPase-activating activity inhibitors, confirmation, biochemical, ADP Hunter fluorescence, primary and confirmatory (AID 624330;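 note: fluorescence reports GDP produced by GAP-driven GTP hydrolysis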)). Details: MgcRacGAP-stimulated Rac1 GTP hydrolysis, at 30 µM, stronger effect = higher value, GST-tagged Rac1 F28L mutant substrate.
Rac GTPase-activating protein 1 (Homo sapiens), sequence (Q9H0H5 whole entry, looked up): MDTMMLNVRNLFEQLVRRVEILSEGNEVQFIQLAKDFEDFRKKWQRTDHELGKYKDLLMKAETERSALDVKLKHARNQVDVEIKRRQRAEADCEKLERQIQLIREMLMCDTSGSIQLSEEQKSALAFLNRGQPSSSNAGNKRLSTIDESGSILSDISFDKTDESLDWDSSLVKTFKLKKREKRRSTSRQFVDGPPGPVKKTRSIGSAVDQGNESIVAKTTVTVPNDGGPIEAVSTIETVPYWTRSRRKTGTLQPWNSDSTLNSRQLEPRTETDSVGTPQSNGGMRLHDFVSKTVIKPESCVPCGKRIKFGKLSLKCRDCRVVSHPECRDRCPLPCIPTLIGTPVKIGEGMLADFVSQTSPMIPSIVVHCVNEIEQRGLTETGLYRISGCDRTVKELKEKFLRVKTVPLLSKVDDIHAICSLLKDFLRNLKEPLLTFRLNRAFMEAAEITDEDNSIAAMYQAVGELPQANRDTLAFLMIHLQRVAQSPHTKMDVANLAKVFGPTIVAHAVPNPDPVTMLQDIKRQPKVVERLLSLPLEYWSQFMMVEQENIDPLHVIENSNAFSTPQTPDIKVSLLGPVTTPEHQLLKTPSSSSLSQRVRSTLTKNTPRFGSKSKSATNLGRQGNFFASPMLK

Compound | inhibition [%]
O=S1(=O)CCN(Cc2cccnc2)CC1 | 0.02
CC1CCCCN1Cc1ccc(N(C)C)cc1 (stereo not drawn) | 9.51
CC1CCCCN1Cc1ccc(N)cc1 (stereo not drawn) | 5.78
O=C(O)C1CCN(Cc2cccnc2)CC1 | 2.37
COc1ccc(CN(CCc2ccccc2)Cc2ccccc2)cc1OC | 28.5
O=C(O)CSc1nnc(SCc2cccc3ccccc23)s1 | 4.86
CCN(CC)C(=O)CSc1nc2c(sc(=S)n2CC)c(=O)n1-c1ccccc1 | 2.69
Cc1ccc(N2C(=O)NC3(CCCCC3)C2=O)cc1 | 8.08
COc1ccc(N2C(=O)NC(=O)C2=O)cc1 | 6.21
COC(=O)[C@@]12CCCN1[C@H](c1ccc(-c3ccc(Cl)c(Cl)c3)cc1)[C@H]1C(=O)N(C)C(=O)[C@H]12 | -9.75
O=C(CN1CCc2ccccc2C1)Nc1ccccc1F | 8.8
Cc1cnc(NC(=O)C(C)N2C(=O)C3CC=CCC3C2=O)s1 (stereo not drawn) | 5.83
CC(C(=O)Nc1ccc2c(c1)OCO2)N1CCC(N2CCCCC2)CC1 (stereo not drawn) | 26
CC(=O)c1ccc(N2CCN(C(C)C(=O)Nc3ccc4c(c3)OCCO4)CC2)cc1 (stereo not drawn) | -0.86
Cc1ccc(NC(=O)C(C)N2CCCC2)cc1Cl (stereo not drawn) | 13.2
O=C(CN1CCc2ccccc2C1)Nc1ccccc1Cl | 9.11
CN1CCN(CCC(=O)Nc2ccc(F)c(F)c2)CC1 | 2.01
Cc1cnc(NC(=O)[C@H](C)N2C(=O)C3CCCCC3C2=O)s1 (stereo partly drawn) | 1.01
Cc1cccc(-c2nc(C#N)c(N3CCC(C)CC3)o2)c1 | -3.59
COc1ccccc1/C=N/NC(=O)CC(=O)Nc1ccc(Cl)c(Cl)c1 | 3.66
Cc1ccc(S(=O)(=O)NCCC(=O)N2CCN(Cc3ccccc3)CC2)cc1 | -1.47
Cc1ccc(C(=O)OCC(=O)NCc2cccs2)c(C)c1 | 6.37
Cc1ccc(Oc2ccccc2NC(=O)CSCC(=O)Nc2cc(C)on2)cc1 | 3.22
CN1CCN(CCNC(=O)Nc2ccccc2C(F)(F)F)CC1 | -0.21
COc1ccc(NC(=O)NN2CCN(C)CC2)cc1 | 2.87

Compound | inhibition [%]
COc1ccc(S(=O)(=O)N2CCN(C(C)C(=O)Nc3ccc(C(C)C)cc3)CC2)cc1 (stereo not drawn) | 5.24
CN1CCN(CC(=O)Nc2ccccc2C(F)(F)F)CC1 | 28.9
CC1Cc2ccccc2N1C(=O)CSc1nc2ccccc2s1 (stereo not drawn) | 11.8
CC(C)=NNC(=O)CN1C(=O)NC2NC(=O)NC21 (stereo not drawn) | 6.56
CC1(C)C2CCC(CN)C1C2 (stereo not drawn) | 5.66
Cc1nnc2sc(SCC(=O)Nc3cccc(Cl)c3)nn2c1=O | 5.95
COCC(C)n1c(C)cc(C(=O)CSc2nnnn2-c2ccc(O)cc2)c1C (stereo not drawn) | 6.49
Cc1cc(/C=C2\NC(=S)N(C)C2=O)ccc1N1CCCC1 | 22.4
COc1cc(/C=C2\NC(=S)N(C)C2=O)ccc1OCc1ccccc1F | -3.41
O=C(NN=Cc1ccccc1C(=O)O)c1ccc(NS(=O)(=O)c2cccs2)cc1 | 5.61
O=C(Cn1ccccc1=O)Nc1ccc(Cl)c(S(=O)(=O)N2CCCCC2)c1 | 1.69
NC(=O)c1cc(-c2csc(-c3cccnc3)n2)ccc1O | 18.7
Fc1ccccc1-c1csc(-c2cccnc2)n1 | -4.78
c1ccc(-c2csc(-c3cccnc3)n2)cc1 | 9.56
Fc1ccc(-c2csc(-c3cccnc3)n2)cc1F | 7.05
COc1ccc(NC(=O)Nc2cccc3c2O[C@H](CN(C)S(=O)(=O)c2c(C)noc2C)[C@@H](C)CN([C@H](C)CO)C3=O)cc1 | 6.8
Fc1ccc(-n2cnnn2)c(F)c1 | 3.22
CCCOc1ccc(C(=O)Nc2ccc(N3CCN(C(=O)c4ccco4)CC3)cc2)cc1 | 3.27
CCC(C)[C@H](NC(=O)[C@@H]1Cc2ccccc2CN1)C(=O)Nc1ccc2c(c1)OCO2 (stereo partly drawn) | -13.9
COc1cc(/C=C/C(=O)OCC(=O)Nc2cc(S(=O)(=O)N3CCCC3)ccc2Cl)cc(OC)c1OC | -3.8
CCN(CC(=O)Nc1cccc(S(=O)(=O)N2CCCC2)c1)CC(=O)Nc1ccccc1OC | 2.96
CCN(CC)c1ccc(S(=O)(=O)N2CCOCC2)cc1NC(=O)COC(=O)/C=C/c1ccccc1 | -3.02
COc1cccc(/C=C/C(=O)OCC(=O)Nc2cc(S(=O)(=O)N3CCOCC3)ccc2C)c1 | 2.2
CCN(CC)c1ccc(S(=O)(=O)N2CCOCC2)cc1NC(=O)COC(=O)/C=C/c1ccc(C)o1 | 2.13
COc1cccc(/C=C/C(=O)OCC(=O)Nc2ccc(S(=O)(=O)N3CCCC3)cc2)c1 | 1.91

Compound | inhibition [%]
COc1cccc(NC(=O)CN(C)C(C)C(=O)Nc2ccc(S(=O)(=O)N3CCCC3)cc2)c1 (stereo not drawn) | -2.38
COc1cc(/C=C/C(=O)OCC(=O)Nc2ccc(C)c(S(=O)(=O)N3CCCCC3)c2)ccc1O | 13.2
C=CCn1c(C(C)C)nc2ccccc21 | 4.59
O=C1CN(C(=O)COC(=O)CCc2ccccc2O)c2ccccc2N1 | 1.54
N#CC1(N2CCN(C(=O)c3ccccc3)CC2)CCCCC1 | 8.68
Clc1ccc(N2CCN(c3ncnc4c3oc3ccccc34)CC2)cc1 | -2.02
CCC(=O)Nc1cccc(C(=O)OCc2cccc([N+](=O)[O-])c2)c1 | 5.63
Cc1cc(C(=O)Nc2c(C)n(C)n(-c3ccccc3)c2=O)on1 | 11.2
O=C(c1ccc(F)cc1F)N1CCN(S(=O)(=O)c2ccc3c(c2)OCCO3)CC1 | 7.11
COc1cc2cnc(CCO[C@H]3CCCCO3)cc2cc1OC | 7.49
COc1ccc(NC(=O)Cc2ccsc2)cc1S(=O)(=O)N1CCOCC1 | -4.48
Cc1ccc(-c2onc3ccc(C4OCCO4)cc23)cc1 | 12.2
CSc1ccccc1NC(=O)NCCCl | -4.18
CCCN1CCN(CCCNC(=O)C(CC)n2nc(C)n3c(cc4occc43)c2=O)CC1 (stereo not drawn) | 10.2
O=C(CCl)Nc1sccc1C(=O)c1ccccc1 | 11.5
CCOc1ccc(C2Nc3ccc4ccccc4c3-c3c2c(=O)oc2ccccc32)cc1 (stereo not drawn) | 5.67
Cc1nc2ccc(C(=O)O)cc2nc1C | 8.31
CC(=O)CCc1c(C)nc2ccc(C(=O)O)cc2c1Cl | -3.43
Cc1cc(C)nc(NC2=NCCN2C(=O)NC2CCCCC2)n1 | 1.52
Nc1ncnc2c1ncn2[C@@H]1O[C@H](CNCc2ccccc2OCc2ccc(Cl)cc2Cl)[C@@H](O)[C@H]1O | 6.96
COc1ccccc1/C=N/NC(=O)c1ccc(NC(=O)c2ccccc2Br)cc1 | 1.59
Cc1ccc(NC(=O)NC(=O)CSc2n[nH]c(N)n2)c(C)c1 | -33.7
Cc1oc(-c2nc3ccccc3n2C)cc1C(=O)c1ccccc1 | -4.53
CC(=O)N1CCN(c2ccc(NC(=O)c3ccc4c(c3)OCO4)cc2)CC1 | 9.85
O=C(O)c1ccc(NCc2ccc3c(c2)OCO3)cc1 | 7.49

Compound | inhibition [%]
O=C(CN1CCN(Cc2ccc3c(c2)OCO3)CC1)Nc1ccc(N2CCOCC2)cc1 | -4.89
O=C(O)c1cc(NCc2ccc3c(c2)OCO3)ccc1N1CCOCC1 | 12.2
O=C(NCc1ccc2c(c1)OCO2)C(=O)NCC1OCCN1S(=O)(=O)c1ccccc1 (stereo not drawn) | 4.4
Cc1cccc(OCC(=O)N2CCCc3ccccc32)c1 | -0.63
COc1ccc(CN(C)CCCn2cnc(C(=O)Nc3ccc(C)c(C)c3)n2)cc1OC | 8.28
COc1cc(CN2CCN(Cc3ccccc3C(F)(F)F)CC2)cc(OC)c1OC | 5.51
O=C(c1ccco1)N1CCN(Cc2cccc3ccccc23)CC1 | 15.8
CCN1CCN(Cc2cccc(Oc3ccccc3)c2)CC1 | 22.4
COc1cccc(CN2CCN(c3ncccn3)CC2)c1OC | 2.75
COc1ccccc1CN1CCN(C(=O)c2ccco2)CC1 | -1.8
CN1CCN(Cc2cccc(Oc3ccccc3)c2)CC1 | 4.23
Cc1cc(Br)ccc1NC(=O)CCSc1ccccc1 | 2.79
Cc1ccc(NC(=O)c2cc(N(C)C)ccc2[P+](=O)O)cc1 | 4.54
Cc1ccc(C(=O)O)cc1N1CCCC1=O | -7.73
CCC(Sc1nc2n[nH]c(C)c2c(=N)n1-c1ccc(C)c(Cl)c1)C(=O)N1CCOCC1 (stereo not drawn) | 8.01
Oc1ccccc1CN1CCCC(N2CCc3ccccc3C2)C1 (stereo not drawn) | 12.1
c1ccc2c(c1)CCN(C1CCCCC1)C2 | 26.9
COCCN(CCOC)C(=O)COC(=O)c1ccc(Cl)c(S(=O)(=O)N(C)c2ccccc2)c1 | 3.9
O=S1(=O)N=C(SCCO)c2ccccc21 | 4.31
CC1=C(SCc2ccccc2)C(=O)c2ccccc2C1=O | -10.4
Cc1ccc(OCCNC(=O)C(C)SCC(=O)Nc2ccc(F)cc2)cc1 (stereo not drawn) | 1.75
O=C1C=CC(=O)N1c1ccc(O)cc1 | 15.3
O=C(O)c1ccc2c(c1)C(=O)N(c1ccc(Nc3ccccc3)cc1)C2=O | 9.3
